Assay results as given in PubChem BioAssay (NCATS).
Records with an inconclusive call do not appear. A call without a number means that no potency is given here. Activity calls are given as the source filed them. The call rests on the fitted dose curve; in most records, active means well fitted inhibition curve with a large enough effect; inconclusive means small, poorly fitted or top-dose-only effect; inactive means no such curve, though single readings can be large or run the other way. Where a SMILES comes first, the peptide text is derived from it. [ ]: non-standard residue; d: D form.

The molecules below were run on Zika virus NS2B-NS3 protease (unlinked complex) (assay: Primary screen GU Rhodamine qHTS for Zika virus inhibitors: Unlinked NS2B-NS3 protease assay (AID 1347159; further: nearly all actives have a fitted effect of over 60% in size; further: potency means the concentration at half of the fitted maximal effect)). Settings: Recombinant ZIKV NS2B-NS3 protease, Rhodamine110 substrate fluorescence; series mostly up to 107 µM.
Method in brief: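 Enzyme 25 nM in Tris-HCl pH 8.0 + 0.01% Tween 20; compounds up to 114 microM, 15 min RT dark; + Rhod110 substrate 1.5 microM; read t0 and 15 min; delta fluorescence → % inhibition → 4-parameter Hill fit.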
`CC1=C2C(=O)O[C@@H](c3ccoc3)[C@]2(C)CCC1` was tested, and the Potency was “inactive”.
For `CC(=O)c1c(C)cc(O)cc1O[C@@H]1O[C@H](CO)[C@@H](O)[C@H](O)[C@H]1O`, the Potency was “inactive”.
For `OC[C@H]1O[C@@H](Oc2ccc(O)c3cccc(O)c23)[C@H](O)[C@@H](O)[C@@H]1O`, the Potency was 10 µM (active).
`CC1C/C=C/C=C\CCCCC(O)C/C=C/C(=O)O1` (stereo not given) was tested, and the Potency was 17.8 µM (active).
`Cc1nn(C)c(COc2ccc(N3CCN(S(=O)(=O)N(C)C)CC3)cc2)c1-c1cccc2c(CCCOc3cccc4ccccc34)c(C(=O)O)n(CCN3CCOCC3)c12` was tested, and the Potency was 4.47 µM (active).
With `CC1(C)CC[C@]2(C(=O)O[C@@H]3O[C@H](CO)[C@@H](O)[C@H](O)[C@H]3O)CC[C@]3(C)C(=CCC4[C@@]5(C)C[C@@H](O)[C@H](O)[C@@](C)(CO)C5CC[C@]43C)C2C1` (stereo not given in full) the Potency was “inactive”.
`CCCCS(=O)(=O)Nc1ncnc(OCCOc2ncc(Br)cn2)c1-c1ccc(Br)cc1` was tested, and the Potency was “inactive”.
`C=C1CC23CCC4[C@@](C)(CCC[C@@]4(C)C(=O)O)C2CCC1C3` (stereo not given in full) was tested, and the Potency was 20 µM (active).
`NCc1ccc(OCCCc2sc(-c3ccc4c(c3)/C(=N/Nc3nc5ccccc5s3)CCC4)nc2C(=O)O)cc1` was tested, and the Potency was 39.8 µM (active).
With `CC1(C)CC2C3=CCC4C5(C)CCC(OC6OC(CO)C(O)C(OC7OC(CO)C(O)C(OC8OC(CO)C(O)C(OC9OC(COC%10OC(CO)C(O)C(O)C%10O)C(O)C(O)C9O)C8O)C7O)C6O)C(C)(C)C5CCC4(C)C3(C)CCC2(C(=O)O)CC1O` (stereo not given) the activity change, negative = inhibition was -21.5% [at 19.1 µM] (inactive).
With `CC(C)(O)/C=C1/C(=O)C(C)(C)C(=O)C(C)(C)C1(O)O[C@@H]1O[C@H](COC(=O)c2cc(O)c(O)c(O)c2)[C@@H](O)[C@H](O)[C@H]1O` (stereo not given in full) the Potency was “inactive”.
With `CC(C)(O)C1CC=C(C(=O)OCC2OC(Oc3c(O)cc(C(=O)O)cc3O)C(O)C(O)C2O)CC1` (stereo not given) the Potency was “inactive”.

Each molecule was assayed on Zika virus NS2B-NS3 protease (linked construct) (assay: Primary screen NINDS Rhodamine qHTS for Zika virus inhibitors (AID 1347160; further: nearly all actives have a fitted effect of over 55% in size)). Settings: purified NS2B-NS3 protease, Rhodamine110 substrate fluorescence; series mostly up to 57.1 µM.
Method in brief: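 Enzyme (25 nM, linked NS2B-NS3) was preincubated 15 min with compound in 10 mM Tris-HCl pH 8.0, 0.01% Tween 20. Rhodamine110 substrate (1.5 microM) was then added and fluorescence read at start and after 15 min.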
With `COc1ccc([C@@H]2N[C@H](C(=O)O)Cc3c2[nH]c2ccccc32)cc1CN1CCN(c2ccccc2F)CC1` the Potency was “inactive”.
With `CCNC(=O)[C@@H]1CCCN1C(=O)[C@H](CCCN=C(N)N)NC(=O)[C@H](CC(C)C)NC(=O)[C@@H](C)NC(=O)[C@H](Cc1ccc(O)cc1)NC(=O)[C@H](CO)NC(=O)[C@H](Cc1c[nH]c2ccccc12)NC(=O)[C@H](Cc1cnc[nH]1)NC(=O)[C@@H]1CCC(=O)N1` the Potency was “inactive”.
`COc1cc([C@@H]2Oc3c(OC)cc(CCCO)cc3[C@@H]2CO[C@@H]2O[C@H](CO)[C@@H](O)[C@H](O)[C@H]2O)ccc1O` was tested, and the Potency was “inactive”.
In the case of `C[C@@H]1O[C@@H](O[C@H]2[C@H](O)[C@@H](O)[C@H](OC[C@H]3O[C@@H](OC(=O)[C@]45CCC(C)(C)C[C@H]4C4=CCC6[C@@]7(C)C[C@H](O)[C@H](O[C@@H]8O[C@H](CO)[C@@H](O)[C@H](O)[C@H]8O)[C@@](C)(C(=O)O)C7CC[C@@]6(C)[C@]4(C)CC5)[C@H](O[C@@H]4O[C@H](CO)[C@@H](O)[C@H](O)[C@H]4O)[C@@H](O)[C@@H]3O)O[C@@H]2CO)[C@H](O)[C@H](O)[C@H]1O` (stereo not given in full), the activity change, negative = inhibition is reported as -5.11% [at 10.7 µM] (inactive).
For `COC(=O)c1ccc(O[C@@H]2O[C@H](CO)[C@@H](O)[C@H](O)[C@H]2O)c(OC)c1`, the Potency was “inactive”.
In the case of `CC(C)C1(O[C@@H]2O[C@H](CO)[C@@H](O)[C@H](O)[C@H]2O)CC=C(CO)CC1` (stereo not given in full), the Potency is reported as “inactive”.
For `CC(=O)O[C@@H]1[C@H]2[C@@H](OC(=O)c3ccccc3)[C@@H](C)C[C@]2(O)[C@H](OC(C)=O)[C@@]2(C)[C@@H]3CC(C)(C)C(=O)[C@]3(OC(C)=O)C[C@@]12C`, the Potency was “inactive”.
`C=CC(C)(C)O[C@@H]1O[C@H](CO[C@@H]2OC[C@](O)(CO)[C@H]2O)[C@@H](O)[C@H](O)[C@H]1O` was tested, and the Potency was “inactive”.
For `C[C@@H]1O[C@@H](O[C@H]2[C@H](O)[C@@H](C(=O)O)O[C@@H](O[C@H]3CC[C@@]4(C)C(CC[C@]5(C)C4CC=C4C6CC(C)(C)CC[C@]6(C(=O)O)CC[C@]45C)C3(C)C)[C@@H]2O[C@@H]2O[C@H](CO)[C@@H](O)[C@H](O)[C@H]2O)[C@H](O)[C@H](O)[C@H]1O` (stereo not given in full), the Potency was “inactive”.
With `C[C@@H]1O[C@@H](O[C@@H]2[C@@H](O)[C@H](O[C@@H]3[C@@H](O)[C@@H](O)[C@H](O[C@H]4[C@H](OC(=O)[C@]56CCC(C)(C)C[C@H]5C5=CCC7[C@@]8(C)C[C@H](O)[C@H](O[C@@H]9O[C@@H](C)[C@H](O)[C@@H](O)[C@H]9O)[C@@](C)(CO)C8CC[C@@]7(C)[C@]5(C)C[C@H]6O)O[C@H](C)[C@H](O)[C@@H]4O)O[C@H]3C)OC[C@H]2O)[C@H](O)[C@H](O)[C@H]1O` (stereo not given in full) the activity change, negative = inhibition was 4.29% [at 10.7 µM] (inactive).
In the case of `COc1ccc2cc(OCC3(C(=O)O)CN(C(=O)c4ccc(F)cc4)C3)ccc2c1`, the Potency is reported as “inactive”.
With `C/C(=C\CO)CC/C=C(\C)C(=O)O[C@H]1[C@H](OC2OC=C(C(=O)O)C3CCC(C)(O)C23)O[C@H](CO)[C@@H](O)[C@@H]1O` (stereo not given in full) the Potency was “inactive”.
With `CC1CCC2(C(=O)OC3OC(CO)C(O)C(O)C3O)CCC3(C(=O)O)C(=CCC4C5(C)CCC(OC6OC(C)C(O)C(O)C6O)C(C)(C)C5CCC43C)C2C1C` (stereo not given) the Potency was “inactive”.
With `CC1=C2C(=O)O[C@@H](c3ccoc3)[C@]2(C)CCC1` the Potency was “inactive”.
`CCc1c(CC(N)=O)c2cc(OCCCP(=O)(O)O)ccc2n1Cc1ccccc1` was tested, and the Potency was “inactive”.
With `C[C@@H]1O[C@@H](O[C@@H]2[C@@H](O)[C@H](O[C@@H]3[C@@H](O)[C@@H](O)[C@H](O[C@H]4[C@H](OC(=O)[C@]56CCC(C)(C)C[C@H]5C5=CCC7[C@@]8(C)C[C@H](O)[C@H](O[C@@H]9O[C@H](C(=O)O)[C@@H](O)[C@H](O)[C@H]9O)[C@@](C)(CO)C8[C@H](O)C[C@@]7(C)[C@]5(C)CC6)OC[C@H](O)[C@@H]4O)O[C@H]3C)OC[C@H]2O)[C@H](O)[C@H](O)[C@H]1O` (stereo not given in full) the outcome was “inactive [at 10.7 µM]”.
With `C/C=C(\C)C(=O)O[C@H]1[C@H](O)[C@]2(COC(C)=O)[C@H](O)C[C@]3(C)C(=CCC4[C@@]5(C)CC[C@H](O[C@@H]6O[C@H](C(=O)O)[C@@H](O[C@@H]7O[C@H](CO)[C@@H](O)[C@H](O)[C@H]7O)[C@H](O)[C@H]6O[C@@H]6O[C@H](CO)[C@@H](O)[C@H](O)[C@H]6O)[C@](C)(CO)C5CC[C@]43C)[C@@H]2CC1(C)C` (stereo not given in full) the Potency was “inactive”.
For `CC(=O)N[C@H](Cc1ccc(O)cc1)C(=O)N[C@H](CCCN=C(N)N)C(=O)N[C@H](Cc1ccccc1)C(N)=O` (Ac-[dY]-[dR]-[dF]-NH2), the Potency was “inactive”.
`C[C@H]1[C@H](C)CC[C@]2(C(=O)O[C@@H]3O[C@H](CO)[C@@H](O)[C@H](O)[C@H]3O)CC[C@]3(C(=O)O)C(=CCC4[C@@]5(C)CC[C@H](O[C@@H]6O[C@H](CO)[C@@H](O)[C@H](O)[C@H]6O)C(C)(C)C5CC[C@]43C)[C@H]12` (stereo not given in full) was tested, and the Potency was “inactive”.
For `OC[C@H]1O[C@@H](Oc2ccc(O)c3cccc(O)c23)[C@H](O)[C@@H](O)[C@@H]1O`, the Potency was “inactive”.
For `COc1ccccc1[C@@H]1C2=C(CC(C)(C)CC2=O)Nc2n[nH]c(C(F)(F)F)c21`, the Potency was “inactive”.
For `CC1=CC(=O)C2C(C)(C)CCCC2(C)C12CCC1(COC(=O)C1)O2` (stereo not given), the Potency was “inactive”.
For `CC(C)CC(=O)OC[C@H]1O[C@@](COC(=O)CC(C)C)(O[C@H]2O[C@H](CO)[C@@H](O)[C@H](O)[C@H]2O)[C@@H](OC(=O)CC(C)C)[C@@H]1OC(=O)CC(C)C`, the Potency was “inactive”.
In the case of `CC1C/C=C/C=C\CCCCC(O)C/C=C/C(=O)O1` (stereo not given), the Potency is reported as “inactive”.
In the case of `Cc1nn(C)c(COc2ccc(N3CCN(S(=O)(=O)N(C)C)CC3)cc2)c1-c1cccc2c(CCCOc3cccc4ccccc34)c(C(=O)O)n(CCN3CCOCC3)c12`, the Potency is reported as “inactive”.
With `CC1(CO)CC2C(O)C(=O)C3(CO)CC3(C)C2C1` (stereo not given) the Potency was “inactive”.
With `O=S(=O)(Nc1ccc(C(O)(C(F)(F)F)C(F)(F)F)cc1)c1cccs1` the Potency was “inactive”.
With `CC1CC(O)C2(C)C(C(=O)O)=CCCC2C1(C)CCc1ccoc1` (stereo not given) the Potency was “inactive”.
In the case of `C=C1CC23CCC4[C@@](C)(CCC[C@@]4(C)C(=O)O)C2CCC1C3` (stereo not given in full), the Potency is reported as “inactive”.
In the case of `NCc1ccc(OCCCc2sc(-c3ccc4c(c3)/C(=N/Nc3nc5ccccc5s3)CCC4)nc2C(=O)O)cc1`, the Potency is reported as “inactive”.
With `CC(c1c[nH]c2ccccc12)C(O)C(=O)O` (stereo not given) the Potency was “inactive”.
`C=C1CC[C@@H]2[C@](C)(CO[C@@H]3O[C@H](CO)[C@@H](O)[C@H](O)[C@H]3O)CCC[C@@]2(C)[C@@H]1CCC1=CCOC1=O` was tested, and the Potency was “inactive”.
`CC1=C(C)C(=O)OC(C(C)(O)C2CCC3C4CC=C5CC(OC6OC(COC7OC(CO)C(O)C(O)C7O)C(O)C(O)C6O)CC(O)C5(C)C4CCC32C)C1` (stereo not given) was tested, and the Potency was “inactive”.
